This is part of a sample that, as a whole, favours compounds with a hit. Of some 83,000 tested, about 20% had one in any assay.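 Compound tested at a single concentration for 48 hours in 96-well plates; a percent growth value below 10 was scored as active.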 Active and inactive are the calls of the source.

This note sets out measurements from PubChem BioAssay (NCI).

This experiment has as its system RPMI-8226 leukemia. The experiment can be described thus: NCI-60 one-dose screen, 48 h (100 = growth as untreated, 0 = no growth, -100 = all killed). As to conditions: 10 µM unless noted. On the procedure:
Growth inhibition of the RPMI-8226 human tumor cell line is measured as a screen for anti-cancer activity. Cells are grown in 96 well plates and exposed to the test compound for 48 hours. Compounds are tested at a single concentration, which is 10^-5 M for most compounds. The reported endpoint is percent growth (GI% or GIPRCNT), where numbers from 0 - 100% represent growth inhibition, and numbers from -100% - 0 represent cell death. For example, a value of 40 represents 60% growth inhibition. A value of 0 means no net growth occurred over the course of the experiment. A value of -40 indicates 40% of cells at the beginning of the experiment died by the end of the experiment. A value of -100 means all cells are dead at the end of the experiment.
NCI-60 Human Tumor Cell Lines Screen was performed using the standard one-dose NCI protocol, which is described in more detail at https://dtp.cancer.gov/discovery_development/nci-60/default.htm.
Compounds with GIPRCNT values below 10 were considered active. Activity score was based on GIPRCNT using the following formula: […]
Score is 0 for GIPRCNT values of 100 or above, 50 for GIPRCNT values of 0, and 100 for GIPRCNT values of -100.
As to `C#Cc1cccc(Nc2ncnc3ccc(NC(=O)c4ccccc4)cc23)c1`, the growth was 64.6% (inactive).

Turning to `Cc1ccc(SC2c3ccc(C)cc3Oc3nc(N)c(C#N)c(N)c32)cc1` (stereo not given), the growth was 12.8% (inactive).

As to `COc1ccc2[nH]c(=O)c(/C=C/C(=O)/C=C/c3ccc(O)c(OC)c3)cc2c1`, the growth is -18.5% (active).

Regarding `CCCCn1c(=O)c(/C=C/C(=O)/C=C/c2ccc(OC)cc2)cc2cc(Cl)ccc21`, the growth was -18.7% (active).

Regarding `CCN(CC)c1ccc2c(c1)Oc1nc(N)c(C#N)c(N)c1C2Sc1ccc(OC)cc1` (stereo not given), the growth was -28.3% (active).

Take `CC(=O)Oc1ccc(O)cc1`: the growth is 69.5% (inactive).

On to `COc1ccc(-n2cc(-c3ccc(Cl)c(Cl)c3)[nH]c2=O)cc1OC`, for which the growth was 97.6% (inactive).

Take `O=c1cc(/C=N\Nc2nc(-c3ccc(Cl)cc3Cl)cs2)c2cc(Cl)ccc2o1`: the growth was 90.8% (inactive).

For the compound `CN(C)C(CNc1oc(-c2cccc3ccccc23)nc1C#N)c1ccco1` (stereo not given), the growth is 87.8% (inactive).

Take `CCOC(=O)c1c(C)nc2c(c1N)/C(=C/c1ccccn1)C(=O)N2Cc1ccccc1`: the growth was -25.8% (active).

As to `C=C(C)[C@@H]1CC[C@]2(C(=O)OCCOCCOCC[P+](c3ccccc3)(c3ccccc3)c3ccccc3)CC[C@]3(C)[C@H](CC[C@@H]4[C@@]5(C)CC[C@H](OC(C)=O)C(C)(C)[C@@H]5CC[C@]43C)[C@@H]12`, the growth was -63.9% (active).

Consider `COc1cc(C2=N/C(=C\c3cc4ccccc4nc3Oc3ccccc3)C(=O)N2C(=N)N)cc(OC)c1OC`, for which the growth was 86.1% (inactive).

Consider `NS(=O)(=O)c1ccc(N2Cc3cc(Cl)ccc3OC3=C2C(=O)N(CC2CCCCC2)C3=O)cc1`, for which the growth is -30% (active).

Take `C=C1C(=O)O[C@H]2[C@H]1CC/C(COC(=O)CCCCCCC(=O)OC/C1=C/CC[C@@]3(C)O[C@H]3[C@H]3OC(=O)C(=C)[C@@H]3CC1)=C\CC[C@@]1(C)O[C@@H]21`: the growth was 2.81% (active).

Regarding `COC(=O)c1nc(-c2ccccc2)oc1S(=O)(=O)n1nc(C)cc1N`, the growth was 53.2% (inactive).

Take `CC1(C)Cc2c(Br)c(Br)c(Br)c(OCC(O)CN3CCOCC3)c2O1` (stereo not given): the growth was 20.8% (inactive).

In the case of `CCc1ccc(OCc2ccccc2C(=O)Nc2ccc3nc(C)cc(N)c3c2)cc1`, the growth was -45.4% (active).

With `CSc1cccc(NC(=O)Nc2nc3c(C)cccc3s2)c1`, the growth is 60.7% (inactive).

As for `COCCOC(=O)COc1ccc(OC)cc1`, the growth is 97.3% (inactive).

As to `Cc1c(Cl)cccc1NC(=O)c1sc2nc3c(cc2c1N)COCC3`, the growth was 30.3% (inactive).

`COc1ccc(C(=O)c2cc(OC)c(OC)c(OC)c2)cc1OC(=O)C(Cl)(Cl)Cl`: the growth is 17.9% (inactive).

`C=C(C)[C@@H]1CC[C@]2(C(=O)OCCOCCOCC[P+](c3ccccc3)(c3ccccc3)c3ccccc3)CC[C@]3(C)[C@H](CC[C@@H]4[C@@]5(C)CC[C@H](C)C(C)(C)[C@@H]5CC[C@]43C)[C@@H]12`: the growth was -59.3% (active).

With `CC[C@]12C=CCN3CC[C@@]4(c5ccc(OC)cc5N(C)[C@H]4[C@@](O)(C(=O)OC)[C@@H]1OC(=O)CCC(=O)O[C@H]1CC[C@H]4[C@@H]5CC[C@H]6CC(=O)CC[C@]6(C)[C@H]5CC[C@]14C)[C@@H]32`, the growth is 0.329% (active).

`C#Cc1ccccc1NC(=O)c1sc2nc3c(cc2c1N)CCCCCC3`: the growth is 56.4% (inactive).

For `COC(=O)/C=C/c1cc(OC)c2c(c1)[C@@H](C(=O)OC)[C@H](c1ccc(OC)c(OC)c1)O2`, the growth was 12.6% (inactive).

Take `CC1(C)CC[C@]2(c3nnc(-c4ccncc4)o3)CC[C@]3(C)C(=CC[C@@H]4[C@@]5(C)CCC(=O)C(C)(C)[C@@H]5CC[C@]43C)[C@@H]2C1`: the growth is 62.4% (inactive).

`O=C1Nc2ccc(Cl)cc2/C1=N/c1nc(-c2ccc(Cl)cc2)cs1`: the growth is -2.3% (active).

Regarding `Cc1cc(Cl)cc(CN(Cc2ccccc2)Cc2c(O)ccc3ccccc23)c1O`, the growth was 87.4% (inactive).

`COC(=O)c1cc2c3c(cc(O)c2[nH]1)N(C(=O)C1Cc2cc(OC)c(OC)c(OC)c2N1)CC3CCl` (stereo not given): the growth was -13.2% (active).

On to `O=Cc1[nH]c(Sc2ccccc2)c2ccccc12`, for which the growth is 7.59% (active).

For the compound `COc1ccc(-c2cc(C(=O)N3N=C(c4ccc(N)cc4)CC3c3ccc(OC)cc3)c3cc(OC)ccc3n2)cc1` (stereo not given), the growth was 16.9% (inactive).

As for `O=C(O)c1ccc(-n2cc(/C=N/Nc3ccc(Cl)cc3Cl)c(-c3ccccc3)n2)cc1`, the growth is 83.2% (inactive).

For `C=C1C(=O)O[C@H]2[C@H]1CC/C(COC(=O)N1CCC[C@H]1C(=O)Nc1ccc(OC)c(C(N)=O)c1O)=C\CC[C@@]1(C)O[C@@H]21`, the growth was 1.38% (active).

With `COc1cc(/C=C/C(=O)/C=C/c2cc3ccc(Cl)cc3[nH]c2=O)ccc1O`, the growth was 4.64% (active).

On to `CCN1CCN(c2ccc(NC(=O)Nc3nc4ccc(-c5ccccc5OC)cc4s3)cc2)CC1`, for which the growth was -33% (active).

Consider `C#CCN1C(=O)c2ccccc2N(CC#C)C12CCN(Cc1cn(CC(=O)Nc3ccccc3C(N)=O)nn1)CC2`, for which the growth is 82.2% (inactive).

Take `CCC1S/C(=N\N=C(/C)c2ccc[nH]2)N(c2ccccc2)C1=O` (stereo not given): the growth was 57.5% (inactive).

Consider `CC(C)(C)c1ccc2oc(=O)n(SC(Cl)(Cl)Cl)c2c1`, for which the growth was 102% (inactive).

Regarding `Nc1cccc(C(=O)Nc2ccc3c(O)c(N=Nc4ccc(N=Nc5ccc(S(=O)(=O)O)cc5)cc4)c(S(=O)(=O)O)cc3c2)c1`, the growth was 98.2% (inactive).

For `CCO/C=N/S(=O)(=O)c1cc2c(cc1Cl)NC=NS2(=O)=O`, the growth was 104% (inactive).
